Test results published in PubChem BioAssay AID1159580 (chemical genetic matrix, 2015).
Among all 5,500 compounds or so, about 2,000 (36%) were called active. Another 18% or so got no clear call; they are omitted. Rule as the data show it: active = normalized growth mostly below about 0.91 (no sharp cut-off); inconclusive = no clear call, values can overlap the other calls; inactive = mostly above about 0.92. The list shows a part of the results.

Assay: chemical genetic growth profiling, strain panel (AID 1159580);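 also: tested at 20 µM; growth read once vehicle control cultures reached saturation at 30 °C; 1 = growth at the plate median or of vehicle wells; lower values mean less growth of the strain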
Conditions: S. cerevisiae deletion strains, growth OD
[1] = locus YAL040C, strain CLN3, hits give low values
[2] = locus YCL061C, strain MRC1 (second series), hits give low values
[3] = locus YDR363W, strain ESC2, hits give low values
[4] = locus YER002W, strain NOP16, hits give low values
[5] = locus YJR075W, strain HOC1, hits give low values
[6] = locus YMR263W, strain SAP30, hits give low values
[7] = locus YNL153C, strain GIM3, hits give low values
[8] = locus YNL175C, strain NOP13, hits give low values
[9] = locus YNL197C, strain WHI3, hits give low values
[10] = locus YNL224C, strain SQS1, hits give low values
[11] = locus YOR083W, strain WHI5 (second series), hits give low values
[12] = locus YAL021C, strain ccr4, hits give low values
[13] = locus YAL026C, strain drs2, hits give low values
[14] = locus YAL030W, strain snc1, hits give low values
[15] = locus YBL061C, strain skt5, hits give low values
[16] = locus YBR009C, strain hhf1, hits give low values
[17] = locus YBR023C, strain chs3, hits give low values
[18] = locus YBR171W, strain sec66, hits give low values
[19] = locus YBR231C, strain swc5, hits give low values
[20] = locus YBR279W, strain paf1, hits give low values
[21] = locus YCL011C, strain gbp2, hits give low values
[22] = locus YCL016C, strain dcc1, hits give low values
[23] = locus YCL061C, strain MRC1, hits give low values
[24] = locus YCL069W, strain vba3, hits give low values
[25] = locus YCR088W, strain abp1, hits give low values
[26] = locus YDL005C, strain med2, hits give low values
[27] = locus YDL040C, strain nat1, hits give low values
[28] = locus YDR001C, strain nth1, hits give low values
[29] = locus YDR069C, strain doa4, hits give low values
[30] = locus YDR137W, strain rgp1, hits give low values
[31] = locus YDR159W, strain sac3, hits give low values
[32] = locus YDR297W, strain sur2, hits give low values
[33] = locus YDR334W, strain swr1, hits give low values
[34] = locus YDR335W, strain msn5, hits give low values
[35] = locus YDR392W, strain spt3, hits give low values
[36] = locus YEL003W, strain gim4, hits give low values
[37] = locus YEL037C, strain rad23, hits give low values
[38] = locus YEL061C, strain CIN8 (second series), hits give low values
[39] = locus YER015W, strain faa2, hits give low values
[40] = locus YER016W, strain bim1, hits give low values
[41] = locus YER111C, strain swi4, hits give low values
[42] = locus YER155C, strain BEM2 (second series), hits give low values
[43] = locus YFR010W, strain ubp6, hits give low values
[44] = locus YGL167C, strain pmr1, hits give low values
[45] = locus YGL173C, strain kem1, hits give low values
[46] = locus YGL227W, strain vid30, hits give low values
[47] = locus YGL240W, strain doc1, hits give low values
[48] = locus YGL253W, strain hxk2, hits give low values
[49] = locus YHR013C, strain ard1, hits give low values
[50] = locus YHR027C, strain rpn1, hits give low values
[51] = locus YHR142W, strain chs7, hits give low values
[52] = locus YJL092W, strain hpr5, hits give low values
[53] = locus YJL095W, strain BCK1 (second series), hits give low values
[54] = locus YJL115W, strain asf1, hits give low values
[55] = locus YJL129C, strain trk1, hits give low values
[56] = locus YJL154C, strain vps35, hits give low values
[57] = locus YJL164C, strain tpk1, hits give low values
[58] = locus YJL166W, strain qcr8, hits give low values
[59] = locus YJL187C, strain SWE1, hits give low values
[60] = locus YKL160W, strain elf1, hits give low values
[61] = locus YKR026C, strain gcn3, hits give low values
[62] = locus YKR091W, strain srl3, hits give low values
[63] = locus YLL001W, strain dnm1, hits give low values
[64] = locus YLL026W, hits give low values
[65] = locus YLL041C, strain sdh2, hits give low values
[66] = locus YLR027C, strain aat2, hits give low values
[67] = locus YLR221C, strain rsa3, hits give low values
[68] = locus YLR258W, strain gsy2, hits give low values
[69] = locus YLR262C, strain YPT6 (second series), hits give low values
[70] = locus YLR320W, strain mms22, hits give low values
[71] = locus YLR342W, strain FKS1, hits give low values
[72] = locus YLR357W, strain rsc2, hits give low values
[73] = locus YLR370C, strain arc18, hits give low values
[74] = locus YLR384C, strain iki3, hits give low values
[75] = locus YML120C, strain ndi1, hits give low values
[76] = locus YMR058W, strain fet3, hits give low values
[77] = locus YMR125W, strain sto1, hits give low values
[78] = locus YMR129W, hits give low values
[79] = locus YMR205C, strain PFK2, hits give low values
[80] = locus YMR231W, strain pep5, hits give low values
[81] = locus YNL071W, strain lat1, hits give low values
[82] = locus YNL209W, strain ssb2, hits give low values
[83] = locus YNL248C, strain rpa49, hits give low values
[84] = locus YNL322C, strain KRE1 (second series), hits give low values
[85] = locus YNR049C, strain mso1, hits give low values
[86] = locus YOR001W, strain rrp6, hits give low values
[87] = locus YOR070C, strain gyp1, hits give low values
[88] = locus YOR080W, strain dia2, hits give low values
[89] = locus YOR083W, strain WHI5, hits give low values
[90] = locus YOR106W, strain vam3, hits give low values
[91] = locus YOR265W, strain rbl2, hits give low values
[92] = locus YOR270C, strain vph1, hits give low values
[93] = locus YOR290C, strain snf2, hits give low values
[94] = locus YPL051W, strain arl3, hits give low values
[95] = locus YPL078C, strain atp4, hits give low values
[96] = locus YPL106C, strain sse1, hits give low values
[97] = locus YPL240C, strain hsp82, hits give low values

Measured: normalized growth

CC[N+](CC)(CC)CC
inactive: [1] 1.02 | [2] 1 | [3] 0.99 | [4] 0.989 | locus YGR078C, strain PAC10, hits give low values 1 | locus YGR229C, strain SMI1, hits give low values 1.02 | [5] 1.02 | [6] 0.994 | locus YMR307W, strain GAS1, hits give low values 0.991 | [7] 0.986 | [8] 0.981 | [9] 1.01 | [10] 0.997 | [11] 0.999

CC#C[C@]1(O)CC[C@H]2[C@@H]3CCC4=CC(=O)CCC4=C3[C@@H](c3ccc(N(C)C)cc3)C[C@@]21C
inactive: [1] 0.978 | [2] 0.98 | locus YDR150W, strain NUM1, hits give low values 0.981 | [3] 1.01 | [4] 1 | [5] 0.965 | [6] 0.984 | locus YNL128W, strain TEP1, hits give low values 1.04 | [7] 0.951 | [8] 0.983 | [9] 0.998 | [10] 0.979 | locus YNL322C, strain KRE1, hits give low values 0.965 | [11] 0.991 | locus YPL055C, strain LGE1, hits give low values 0.99

C=CC[C@]1(O)CCC2C3CCC4=CC(=O)CCC4=C3C=C[C@@]21C (stereo partly specified)
inactive: [12] 0.989 | [13] 0.975 | [14] 0.994 | [15] 0.989 | [16] 0.988 | [17] 0.986 | [18] 0.975 | [19] 0.988 | [20] 0.996 | [21] 1.01 | [22] 0.998 | [23] 0.998 | [24] 0.999 | [25] 0.987 | [26] 0.996 | [27] 0.991 | [28] 0.995 | [29] 0.996 | [31] 0.997 | locus YDR195W, strain ref2 1.05 | [32] 0.985 | [33] 0.997 | [34] 1.01 | [36] 0.992 | [37] 0.995 | [38] 0.993 | [39] 0.997 | [40] 0.996 | [41] 0.998 | [43] 1.01 | [44] 0.992 | [45] 0.99 | [46] 0.995 | [47] 0.989 | [48] 0.985 | [49] 0.935 | [50] 0.996 | locus YHR030C, strain SLT2, hits give low values 0.992 | locus YHR079C, strain IRE1, hits give low values 1 | [51] 0.944 | [52] 0.984 | [53] 1 | locus YJL095W, strain BCK1, hits give low values 0.909 | [54] 0.991 | [55] 0.91 | [56] 0.995 | [57] 1 | [58] 0.982 | [59] 0.993 | locus YJR066W, strain TOR1, hits give low values 0.946 | [60] 0.984 | [61] 0.977 | [62] 0.996 | [63] 1 | [64] 0.995 | [65] 0.991 | [66] 1 | locus YLR113W, strain HOG1, hits give low values 0.884 | [67] 0.986 | [68] 0.991 | [71] 0.969 | [72] 0.999 | [73] 0.982 | [74] 1 | [75] 0.98 | [76] 0.993 | [77] 1 | [78] 0.993 | [79] 0.895 | [80] 0.995 | locus YNL183C, strain NPR1, hits give low values 0.93 | [82] 1 | [83] 1.01 | [84] 0.999 | [85] 0.997 | [86] 0.99 | [87] 0.982 | [88] 0.998 | [89] 0.994 | [90] 1.01 | locus YOR231W, strain MKK1, hits give low values 0.985 | [91] 0.998 | [92] 0.872 | [93] 0.953 | [94] 0.988 | [95] 1.02 | [96] 1.04 | [97] 0.991 | locus YPL256C, strain CLN2, hits give low values 0.993
active: [30] 0.806 | [35] 0.551 | [42] 0.815 | [69] 0.804 | [70] 0.838 | [81] 0.817

CC#CC1(O)CCC2C3CCC4=CC(=O)CCC4=C3C(c3ccc(N(C)C)cc3)CC21C (stereo unspecified)
inactive: [12] 0.982 | [13] 0.996 | [14] 0.989 | [15] 0.999 | [16] 0.998 | [17] 0.993 | [18] 1.01 | [19] 1 | [20] 0.993 | [21] 1 | [22] 1.01 | [23] 1.01 | [24] 1 | [25] 0.997 | [26] 1.01 | [27] 0.997 | [28] 1 | [29] 0.994 | [30] 1.01 | [31] 1.01 | locus YDR195W, strain ref2 1.07 | [32] 0.996 | [33] 1.02 | [34] 0.998 | [35] 0.966 | [36] 0.995 | [37] 0.99 | [38] 1.01 | [39] 0.996 | [40] 0.996 | [41] 1.01 | [42] 1.01 | [43] 1.03 | [44] 1 | [45] 1 | [46] 1.01 | [47] 0.987 | [48] 1 | [49] 0.995 | [50] 1 | [51] 0.997 | [52] 1 | [53] 0.998 | [54] 1.02 | [55] 0.946 | [56] 1 | [57] 0.983 | [58] 0.99 | [59] 1.02 | [60] 0.99 | [61] 0.993 | [62] 0.996 | [63] 1.01 | [64] 0.999 | [65] 1 | [66] 0.997 | [67] 0.988 | [68] 0.996 | [69] 0.96 | [70] 1 | [71] 0.995 | [72] 1.13 | [73] 0.993 | [74] 0.996 | [75] 0.998 | [76] 1.02 | [77] 1.11 | [78] 0.991 | [79] 0.998 | [80] 1 | [81] 1 | [82] 0.993 | [83] 1.07 | [84] 1.01 | [85] 1 | [86] 0.996 | [87] 0.991 | [88] 1.01 | [89] 0.976 | [90] 0.986 | [91] 0.994 | [92] 0.924 | [93] 1.04 | [94] 0.988 | [95] 1.01 | [96] 0.964 | [97] 0.985
